Test results reported in PubChem BioAssay (EPA / NIEHS).
Records with an inconclusive call do not appear. Calls of active or inactive are those of the source. How the source made its calls, unless noted: active means hit-call score of the fitted dose curve at least 0.9, where 1 is the maximum; inactive means score below 0.9.

Tests used:
[1] = CEETOX_H295R_ANDR_noMTC: CeeTox H295R High-throughput Steroidogenesis Assay for Androstenedione (ANDR), maximum tolerated concentration (MTC) filtered results only (AID 2283915); settings: actives raise or lower the signal
Outline: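 H295R cells, passage 10 or below, prestimulated 48 h with 10 uM forskolin, then exposed 48 h to chemical in 0.1% DMSO. Medium androstenedione extracted with MTBE, quantified by HPLC-MS/MS; concentrations not MTC-filtered; bidirectional fit versus DMSO.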

[2] = CEETOX_H295R_CORTISOL_noMTC: CeeTox H295R High-throughput Steroidogenesis Assay for Cortisol, maximum tolerated concentration (MTC) filtered results only (AID 2283916); settings: actives raise or lower the signal
Outline: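 H295R adrenal cells were pre-stimulated 48 h with 10 uM forskolin, then exposed 48 h to test chemical in 0.1% DMSO. Medium cortisol was measured by MTBE extraction and HPLC-MS/MS; bidirectional fit versus DMSO, concentrations not MTC-filtered.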

[3] = CEETOX_H295R_CORTIC_noMTC: CeeTox H295R High-throughput Steroidogenesis Assay for Corticosterone (CORTIC), maximum tolerated concentration (MTC) filtered results only (AID 2283917); settings: actives raise or lower the signal
Outline: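 H295R, 10 uM forskolin prestim 48 h → test chem (0.1% DMSO final) 48 h → media MTBE extraction → HPLC-MS/MS corticosterone. Bidirectional fit vs DMSO baseline; no MTT-based MTC filtering.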

[4] = CEETOX_H295R_DOC_noMTC: CeeTox H295R High-throughput Steroidogenesis Assay for DOC, maximum tolerated concentration (MTC) filtered results only (AID 2283918); settings: actives raise or lower the signal
Outline: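 H295R cells prestimulated 48 h with 10 uM forskolin, then exposed 48 h to test chemical (0.1% DMSO final). Medium 11-deoxycorticosterone extracted with MTBE, quantified by HPLC-MS/MS; bidirectional fit versus DMSO, concentrations not MTC-filtered.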

[5] = CEETOX_H295R_PROG_noMTC: CeeTox H295R High-throughput Steroidogenesis Assay for Progesterone (PROG), maximum tolerated concentration (MTC) filtered results only (AID 2283920); settings: actives raise or lower the signal
Outline: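 H295R human adrenal cells were prestimulated 48 h with 10 uM forskolin, then exposed 48 h to test chemical (0.1% DMSO final). Progesterone in medium was quantified by HPLC-MS/MS; bidirectional fitting versus DMSO, concentrations not MTC-filtered.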

[6] = CEETOX_H295R_TESTO_noMTC: CeeTox H295R High-throughput Steroidogenesis Assay for Testosterone (TESTO), maximum tolerated concentration (MTC) filtered results only (AID 2283924); settings: actives raise or lower the signal
Outline: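 H295R cells prestimulated 48 h with 10 uM forskolin, then exposed 48 h to chemicals in 0.1% DMSO final. Testosterone in medium quantified by MTBE extraction and HPLC-MS/MS; bidirectional fit versus DMSO, concentrations […] filtered by MTT-based maximum tolerated concentration.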

[7] = CCTE_Mundy_HCI_iCellGluta_NOG_NeuronCount: CCTE's Neurite Outgrowth Assay in iCellGluta cells for Neuron Count, Mundy Lab (AID 2284340; active means hit-call score of the fitted dose curve at least 0.9, where 1 is the maximum;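 further: cells fixed about 48 h after compound addition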)
Outline: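 Neuron count read by automated high-content imaging of Hoechst 33342 and betaIII-tubulin/Alexa Fluor-488 labelling in human iPSC glutamatergic neurons. Activity fitted relative to DMSO.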

[8] = CCTE_Shafer_MEA_acute_AB: CCTE's Alamar Blue Assay for Cytotoxicity in the Neural Acute Assay, Shafer Lab (AID 2284069; active means hit-call score of the fitted dose curve at least 0.9, where 1 is the maximum;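 further: active compounds lower the viability signal compared with DMSO wells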)
Outline: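 Metabolic activity in chemically exposed rat cortical neurons (MEA cultures, day 13/15 post-plating) measured via CellTiter Blue resazurin reduction, 544/590 nm fluorescence; fitted relative to DMSO, with signal loss indicating reduced viability.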

[9] = target: Serine/threonine-protein phosphatase PP1-alpha catalytic subunit (Homo sapiens) (UniProt P62136); test: NVS_ENZ_hPPP1CA: NovaScreen (NVS) Enzymatic Assay for human Protein Phosphatase 1 Aatalytic subunit Alpha (PPP1CA) (AID 2283200; active means hit-call score of the fitted dose curve at least 0.9, where 1 is the maximum)
Serine/threonine-protein phosphatase PP1-alpha catalytic subunit (Homo sapiens), sequence (P62136 whole entry, looked up): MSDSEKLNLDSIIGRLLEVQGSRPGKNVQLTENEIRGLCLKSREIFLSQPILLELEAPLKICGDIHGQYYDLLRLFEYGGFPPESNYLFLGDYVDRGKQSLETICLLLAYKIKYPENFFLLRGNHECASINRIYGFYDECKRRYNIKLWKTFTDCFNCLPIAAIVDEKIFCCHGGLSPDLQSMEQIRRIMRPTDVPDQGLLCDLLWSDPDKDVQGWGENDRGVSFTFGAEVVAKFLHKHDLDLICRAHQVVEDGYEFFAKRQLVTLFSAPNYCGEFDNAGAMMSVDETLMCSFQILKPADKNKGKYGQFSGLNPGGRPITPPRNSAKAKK
Outline: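 Recombinant enzyme activity read by fluorescence with electrophoretic mobility shift separating substrate from product, 1.33 h after dosing; loss of signal vs DMSO baseline. Primary screen in duplicate at 25 uM; actives retested in concentration-response up to 50 uM.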

[10] = target: human Protein Tyrosine Phosphatase Non-receptor Type 4 (PTPN4), PTPN4 (gene 5775) (UniProt P29074); test: NVS_ENZ_hPTPN4: NovaScreen (NVS) Enzymatic Assay for human Protein Tyrosine Phosphatase Non-receptor Type 4 (PTPN4) (AID 2283208; active means hit-call score of the fitted dose curve at least 0.9, where 1 is the maximum)
human Protein Tyrosine Phosphatase Non-receptor Type 4 (PTPN4), PTPN4 (gene 5775), sequence (P29074 whole entry, looked up): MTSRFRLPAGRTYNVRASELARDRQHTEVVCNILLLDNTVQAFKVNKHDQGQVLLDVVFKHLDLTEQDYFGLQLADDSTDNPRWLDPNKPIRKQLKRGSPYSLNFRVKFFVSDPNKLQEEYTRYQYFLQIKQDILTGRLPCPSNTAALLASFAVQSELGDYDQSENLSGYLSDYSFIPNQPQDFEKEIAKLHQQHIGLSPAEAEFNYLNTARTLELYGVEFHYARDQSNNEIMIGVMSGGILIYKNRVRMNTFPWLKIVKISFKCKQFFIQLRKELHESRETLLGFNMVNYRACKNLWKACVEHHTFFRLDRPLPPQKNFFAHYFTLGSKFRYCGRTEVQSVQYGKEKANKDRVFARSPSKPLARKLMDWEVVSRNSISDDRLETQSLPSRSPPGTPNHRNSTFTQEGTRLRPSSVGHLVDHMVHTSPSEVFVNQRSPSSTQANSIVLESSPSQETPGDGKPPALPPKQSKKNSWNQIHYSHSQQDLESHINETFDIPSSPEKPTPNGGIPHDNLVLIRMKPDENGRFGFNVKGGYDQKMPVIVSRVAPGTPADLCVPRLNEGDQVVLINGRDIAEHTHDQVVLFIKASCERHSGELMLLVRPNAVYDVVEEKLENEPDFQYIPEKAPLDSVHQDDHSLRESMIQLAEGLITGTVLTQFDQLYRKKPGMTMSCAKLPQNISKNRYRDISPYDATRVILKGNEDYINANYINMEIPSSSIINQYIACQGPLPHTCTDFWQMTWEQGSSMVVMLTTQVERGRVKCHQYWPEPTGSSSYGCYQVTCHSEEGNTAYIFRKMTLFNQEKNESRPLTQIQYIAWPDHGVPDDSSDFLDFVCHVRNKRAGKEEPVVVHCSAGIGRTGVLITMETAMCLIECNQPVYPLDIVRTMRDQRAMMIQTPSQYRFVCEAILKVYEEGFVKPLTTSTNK
Outline: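 Cell-free assay of PTPN4 expressed in Sf9 cells, using a fluorescent substrate with product separated by mobility shift; read 1.33 h after dosing. Single-point screen at 25 uM, then concentration-response up to 50 uM. Loss of signal relative to DMSO.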

[11] = Tanguay_ZF_120hpf_PIG_legacy: (Legacy) Oregon State University Tanguay Lab 120 Hour Post-fertilization zebrafish Assay for Pigmentation Malformation (AID 2283650; active means hit-call score of the fitted dose curve at least 0.9, where 1 is the maximum)
Outline: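 Tropical 5D wild-type zebrafish embryos, dechorionated with pronase at 4 hpf, were exposed singly from 6 hpf to 120 hpf statically at 28C in sealed, dark plates with 0.64% DMSO; pigmentation scored present/absent by brightfield microscopy, fitted against DMSO.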

[12] = CCTE_Padilla_ZF_144hpf_TERATOSCORE: (Legacy) CCTE's 144 Hour Post-fertilization zebrafish Assay Teratoscore, Padilla Lab (AID 2283679);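 further: zebrafish embryos with chorions exposed by immersion from 6-8 hpf to 5 dpf with daily renewal; teratogenicity score from eye scoring of death hatching and malformations at 144 hpf; higher score means more developmental defects relative to DMSO baseline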
Outline: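 Larvae scored by eye at 144 hpf for death, hatching and malformations after a day in clean Hanks'. Before that, daily-renewed exposure at 80 uM (0.4% DMSO, 26C) from roughly 6-8 hpf through 5 dpf, 4 embryos per chemical.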

[13] = CCTE_Deisenroth_H295R-HTRF_384WELL_ESTRADIOL: CCTE's H295R-HTRF Assay Evaluation of Estradiol Concentration, Deisenroth Lab (AID 2284361); settings: actives raise or lower the signal
Outline: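 H295R cells exposed 48 h to chemicals at 0.001 - 100 uM final (nine points, triplicate); estradiol in conditioned medium measured by HTRF immunoassay, fitted bidirectionally versus DMSO. Viability by CellTiter-Glo on same plates.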

[14] = CCTE_Deisenroth_H295R-HTRF_384WELL_TESTOSTERONE: CCTE's H295R-HTRF Assay Evaluation of Testosterone Concentration, Deisenroth Lab (AID 2284373); settings: actives raise or lower the signal
Outline: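 Secreted testosterone was quantified by HTRF immunoassay of medium from human adrenocortical H295R cells after 48 h chemical exposure at 0.001–100 uM final. Gain or loss was fitted against DMSO. ATP-based viability was read on matched wells, five experimental replicates.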

[15] = CCTE_Deisenroth_H295R-HTRF_384WELL_CTOX: Cytotoxicity Assessment in CCTE's H295R-HTRF Assay, Deisenroth Lab (AID 2284380; active means hit-call score of the fitted dose curve at least 0.9, where 1 is the maximum)
Outline: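 H295R adrenocortical carcinoma cells plated 24 h, then exposed 48 h to nine-point series 0.001–100 uM final, triplicate, n=5. ATP measured by CellTiter-Glo 2.0 luminescence on same plates after medium collection; loss versus DMSO.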

[16] = target: guinea pig Leukotriene D4 Receptor (LTD4), CYSLTR1 (gene 100135514) (UniProt Q2NNR5); test: NVS_GPCR_gLTD4: NovaScreen (NVS) G Protein-Coupled Receptor Assay for guinea pig Leukotriene D4 Receptor (LTD4) (AID 2283248; active means hit-call score of the fitted dose curve at least 0.9, where 1 is the maximum)
guinea pig Leukotriene D4 Receptor (LTD4), CYSLTR1 (gene 100135514), sequence (Q2NNR5 whole entry, looked up): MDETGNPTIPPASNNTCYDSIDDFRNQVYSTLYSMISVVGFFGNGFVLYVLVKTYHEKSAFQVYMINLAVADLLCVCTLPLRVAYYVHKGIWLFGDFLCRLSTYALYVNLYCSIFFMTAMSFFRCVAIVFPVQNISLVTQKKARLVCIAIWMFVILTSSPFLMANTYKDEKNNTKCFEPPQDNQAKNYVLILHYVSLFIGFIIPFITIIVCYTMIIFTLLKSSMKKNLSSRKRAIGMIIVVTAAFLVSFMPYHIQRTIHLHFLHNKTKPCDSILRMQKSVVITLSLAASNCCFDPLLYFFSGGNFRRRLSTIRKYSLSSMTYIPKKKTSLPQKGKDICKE
Outline: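 Radioligand displacement on guinea pig lung membranes, 1 h incubation, filtration and scintillation counting; DMSO as negative control. Duplicate 25 uM primary screen, then singleton concentration-response up to 50 uM.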

[17] = STM_H9_OrnithineISnorm_perc: Stemina devTOX quickPredict H9 human embryonic stem cell (hESC)-based Assay for Ornithine (ORN) Metabolite Biomarker, Normalized (AID 2283712);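 further: ornithine released into spent medium during last day measured by mass spectrometry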
Outline: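 Undifferentiated H9 hESCs exposed 72 h with daily media and compound renewal; final 24-h conditioned medium analysed by UPLC-HRMS. Ornithine peak area normalised to spiked C13 standard and to median 0.1% DMSO control; viability by CellTiter-Fluor.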

[18] = STM_H9_CystineISnorm_perc: Stemina devTOX quickPredict H9 human embryonic stem cell (hESC)-based Assay for Cystine (CYSS) Metabolite Biomarker, Normalized (AID 2283713)
Outline: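 Undifferentiated H9 hESCs exposed 72 h, compound and media replaced every 24 h; final 24-h media analysed by UPLC-HRMS. Cystine normalized to C13 spike-in standard and median 0.1% DMSO control.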

[19] = target: human CYP1A2, CYP1A2 (gene 1544) (UniProt P05177); test: NVS_ADME_hCYP1A2: NovaScreen (NVS) CYP450-related Enzyme Activity (ADME) Assay for human CYP1A2 (AID 2283102; active means hit-call score of the fitted dose curve at least 0.9, where 1 is the maximum)
human CYP1A2, CYP1A2 (gene 1544), sequence (P05177 whole entry, looked up): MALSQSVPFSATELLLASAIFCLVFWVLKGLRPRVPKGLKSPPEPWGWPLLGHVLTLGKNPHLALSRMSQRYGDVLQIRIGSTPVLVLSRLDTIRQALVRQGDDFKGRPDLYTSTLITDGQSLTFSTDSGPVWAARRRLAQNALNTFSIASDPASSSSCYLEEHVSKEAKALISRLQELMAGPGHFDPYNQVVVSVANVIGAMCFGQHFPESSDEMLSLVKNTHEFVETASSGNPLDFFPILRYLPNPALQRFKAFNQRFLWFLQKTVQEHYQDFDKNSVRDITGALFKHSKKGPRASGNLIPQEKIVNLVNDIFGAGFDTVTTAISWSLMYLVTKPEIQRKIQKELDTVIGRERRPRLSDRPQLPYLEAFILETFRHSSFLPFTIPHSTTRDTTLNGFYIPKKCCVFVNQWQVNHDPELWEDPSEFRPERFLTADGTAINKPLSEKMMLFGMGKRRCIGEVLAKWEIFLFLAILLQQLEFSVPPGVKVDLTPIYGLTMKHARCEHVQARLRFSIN
Outline: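 Cell-free recombinant human CYP1A2 expressed in insect cells, with fluorogenic substrate; fluorescence intensity read 0.5 h after dosing. Loss of signal relative to acetonitrile baseline scored. Primary screen in duplicate at 10 uM; actives retested in concentration series.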

[20] = target: human Ephrin type-A Receptor 2 (EphA2), EPHA2 (gene 1969) (UniProt P29317); test: NVS_ENZ_hEphA2: NovaScreen (NVS) Enzymatic Assay for human Ephrin type-A Receptor 2 (EphA2) (AID 2283155; active means hit-call score of the fitted dose curve at least 0.9, where 1 is the maximum)
human Ephrin type-A Receptor 2 (EphA2), EPHA2 (gene 1969), sequence (P29317 whole entry, looked up): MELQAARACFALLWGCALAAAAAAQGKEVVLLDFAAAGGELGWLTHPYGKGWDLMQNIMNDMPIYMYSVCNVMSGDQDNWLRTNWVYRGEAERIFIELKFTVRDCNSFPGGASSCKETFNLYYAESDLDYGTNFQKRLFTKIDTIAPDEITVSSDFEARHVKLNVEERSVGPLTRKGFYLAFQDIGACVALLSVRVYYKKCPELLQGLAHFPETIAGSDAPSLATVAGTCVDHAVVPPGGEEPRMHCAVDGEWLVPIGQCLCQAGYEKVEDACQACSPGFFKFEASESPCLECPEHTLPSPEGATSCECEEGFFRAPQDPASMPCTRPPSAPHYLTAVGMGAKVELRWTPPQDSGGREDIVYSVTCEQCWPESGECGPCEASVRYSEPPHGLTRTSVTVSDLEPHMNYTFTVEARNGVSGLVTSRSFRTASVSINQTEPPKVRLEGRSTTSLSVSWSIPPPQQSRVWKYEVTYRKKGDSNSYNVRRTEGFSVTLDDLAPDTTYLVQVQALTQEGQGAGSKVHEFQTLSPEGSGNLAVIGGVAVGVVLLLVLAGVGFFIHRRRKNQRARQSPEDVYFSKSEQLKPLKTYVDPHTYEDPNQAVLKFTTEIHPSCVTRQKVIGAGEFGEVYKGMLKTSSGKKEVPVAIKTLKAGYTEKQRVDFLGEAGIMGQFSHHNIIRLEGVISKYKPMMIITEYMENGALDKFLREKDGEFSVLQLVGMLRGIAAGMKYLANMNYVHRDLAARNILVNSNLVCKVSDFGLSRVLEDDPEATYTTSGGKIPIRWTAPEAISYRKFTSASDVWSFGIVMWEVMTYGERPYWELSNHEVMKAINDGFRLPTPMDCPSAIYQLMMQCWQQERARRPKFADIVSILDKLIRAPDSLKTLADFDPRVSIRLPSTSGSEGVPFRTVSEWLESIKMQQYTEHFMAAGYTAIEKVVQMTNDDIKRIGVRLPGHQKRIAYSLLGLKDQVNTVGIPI
Outline: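 Cell-free recombinant EphA2 kinase with specific substrate, 1 h, fluorescence with electrophoretic mobility-shift separation of substrate and product. Primary screen at 25 uM in duplicate; hits retested in singleton concentration-response up to 50 uM, referenced to DMSO.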

Structure (SMILES): C[C@]12CC[C@H](O)C[C@H]1CC[C@@H]1[C@@H]2C[C@@H](O)[C@]2(C)[C@@H](C3=CC(=O)OC3)CC[C@]12O
- AC50 [1]: 5.44 µM (active)
- AC50 [2]: 4.34 µM (active)
- AC50 [3]: 3.91 µM (active)
- AC50 [4]: 10.8 µM (active)
- AC50 [5]: 10.7 µM (active)
- AC50 [6]: 4.25 µM (active)

Structure (SMILES): CNC(=N[N+](=O)[O-])NCC1CCOC1 (stereo not given)
- outcome [7]: inactive

Structure (SMILES): O=c1c2ccccc2c(=O)c2c1cc(Cl)c1[nH]c3c([nH]c12)c(Cl)cc1c(=O)c2ccccc2c(=O)c13
- outcome [8]: inactive

Structure (SMILES): O=C(CCl)c1ccccc1
- outcome [9]: inactive
- outcome [10]: inactive
- outcome [11]: inactive
- AC50 [12]: 4.85 µM (active)

Structure (SMILES): C[C@]12CC[C@H]3[C@@H](CC[C@@]45O[C@@H]4C(O)=C(C#N)C[C@]35C)[C@@H]1CC[C@@H]2O
- AC50 [13]: 3.06 µM (active)
- AC50 [14]: 19 µM (active)
- outcome [15]: inactive

Structure (SMILES): S=c1[nH]c2ccccc2[nH]1
- outcome [16]: inactive

Structure (SMILES): Cc1ccc(OP(=O)(Oc2ccc(C)cc2)Oc2ccc(C)cc2)cc1 (tested in a mixture with another compound)
- outcome [17]: inactive
- AC50 [18]: 58.4 µM (active)

Structure (SMILES): N#CCCCCC#N
- outcome [19]: inactive
- outcome [20]: inactive
